Assay [1] in a line: ATG_E_Box_CIS: Attagene CIS-FACTORIAL HepG2 Assay for human Enhancer Box (E-box) (AID 2282936). Particulars: HepG2 E-box cis-reporter transcription, actives raise or lower the signal. The method, boiled down:
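DMSO served as negative control and baseline for bidirectional fitting. Human hepatoma HepG2 cells, transiently transfected with cis-reporter constructs, were dosed 24 h; reporter mRNA read by RT-PCR and capillary electrophoresis.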

Assay [2] is described as follows: ATG_M_61_CIS: Attagene CIS-FACTORIAL HepG2 Assay for M61 Transcription Factor (Internal Marker) (AID 2282937). Particulars: HepG2 Attagene CIS-FACTORIAL M61 internal marker reporter; actives raise or lower the signal. The method, boiled down: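 Multiplexed reporter mRNA assay, HepG2 human hepatoma cells, 24 h treatment. Signal: FAM-labelled, HpaI-digested RT-PCR fragments by CE. Fit: bidirectional, baseline DMSO.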

Assay [3] can be described thus: ATG_EGR_CIS: Attagene CIS-FACTORIAL HepG2 Assay for human Early Growth Response 1 (EGR1) (AID 2282938). Particulars: HepG2 Attagene CIS-FACTORIAL EGR reporter mRNA; actives raise or lower the signal. The method, boiled down: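 Multiplexed cis-reporter system in human hepatoma HepG2 cells, transiently transfected. Cells are dosed for 24 h; reporter transcripts are amplified, fluorescently tagged and sized by capillary electrophoresis, with DMSO as negative control.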

A short description of assay [4]: ATG_M_19_CIS: Attagene CIS-FACTORIAL HepG2 Assay for M19 Transcription Factor (Internal Marker) (AID 2282939). The following applies: HepG2 Attagene CIS-FACTORIAL M19 internal marker reporter; actives raise or lower the signal. In a few lines:
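HepG2, MRTU transient transfection, 24 h dosing. Total RNA → RT-PCR → 6-FAM primer extension → HpaI digest → CE fluorescence. Bidirectional curve fit, DMSO negative control.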

Assay [5] can be described thus: ATG_ERE_CIS: Attagene CIS-FACTORIAL HepG2 Assay for Estrogen Response Element (ERE) (AID 2282940). The following applies: HepG2 ERE cis-reporter, Attagene RNA transcript; actives raise or lower the signal. In a few lines:
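After a 24 h chemical treatment, RNA from reporter-transfected HepG2 cells is reverse-transcribed, PCR-amplified and fluorescently labelled. Fragments separated by capillary electrophoresis give reporter signal; DMSO serves as negative control.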

A short description of assay [6]: ATG_Ets_CIS: Attagene CIS-FACTORIAL HepG2 Assay for human Erythroblast Transformation Specific (ETS) (AID 2282941). Particulars: HepG2 ETS cis-reporter transcription, actives raise or lower the signal. The method, boiled down: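 HepG2 cells transiently transfected with cis-promoter reporter transcription units were dosed for 24 h; reporter mRNA was measured by RT-PCR, 6-FAM primer extension, HpaI digestion and capillary electrophoresis, with bidirectional fitting against DMSO baseline.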

Assay [7] addresses Hepatocyte nuclear factor 3-beta (Homo sapiens) (UniProt Q9Y261). The experiment in a line: ATG_FoxA2_CIS: Attagene CIS-FACTORIAL HepG2 Assay for human Forkhead box A2 (FOXA2) (AID 2282942). Particulars: HepG2 cis-reporter transcription factor activity, 24 h; actives raise or lower the signal. The method, boiled down: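 Multiplexed cis-element reporter assay in transiently transfected HepG2. Twenty-four hours post-dosing, RNA was reverse-transcribed, amplified, FAM-labelled, HpaI-digested and separated by CE. Activity gain or loss relative to DMSO.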

Assay [8] is described as follows: ATG_FoxO_CIS: Attagene CIS-FACTORIAL HepG2 Assay for human Forkhead box O (FoxO) (AID 2282943). The following applies: HepG2 Attagene cis-reporter, FoxO element, mRNA; actives raise or lower the signal. In a few lines:
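Endogenous transcription factor activity read from multiplexed cis-promoter reporter transcripts in transiently transfected HepG2, 24 h after dosing. Reporter RNA measured via RT-PCR plus capillary electrophoresis of FAM-labeled products; gain or loss relative to DMSO.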

Assay [9] in a line: ATG_GATA_CIS: Attagene CIS-FACTORIAL HepG2 Assay for human GATA Binding Protein (AID 2282944). The following applies: HepG2 GATA cis-element reporter, Attagene multiplex mRNA; actives raise or lower the signal. The method, boiled down: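 Cells: HepG2, transiently transfected with cis-regulated reporter transcription units. Exposure: 24 h. Detection: RT-PCR plus capillary electrophoresis of FAM-labeled fragments. Analysis: bidirectional, DMSO as baseline.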

Assay [10] can be described thus: ATG_GLI_CIS: Attagene CIS-FACTORIAL HepG2 Assay for human Zinc Finger Protein GLI1 (AID 2282945). The following applies: HepG2, Attagene cis-factorial reporter mRNA, GLI element; actives raise or lower the signal. In a few lines: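 Bidirectional curve fits relative to DMSO, using reporter mRNA levels from RT-PCR plus capillary electrophoresis. Cells were HepG2 transiently carrying cis-regulated reporter constructs, harvested 24 h after dosing.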

Assay [11] can be described thus: ATG_GRE_CIS: Attagene CIS-FACTORIAL HepG2 Assay for human Glucocorticoid Response Elements (GRE) (AID 2282947). Particulars: HepG2 GRE cis-reporter, Attagene multiplex mRNA; actives raise or lower the signal. In a few lines: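 Assay uses human hepatoma HepG2 cells transfected with cis-promoter reporter units, exposed 24 h. mRNA from reporters detected by RT-PCR plus capillary electrophoresis; DMSO serves as negative control and baseline.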

Assay [12] is described as follows: ATG_ISRE_CIS: Attagene CIS-FACTORIAL HepG2 Assay for human Interferon Regulatory Factor 1 (IRF1) binding to an Interferon-Stimulated Response Element (ISRE) (AID 2282948). Particulars: HepG2 ISRE cis-reporter (Attagene), mRNA transcription readout; actives raise or lower the signal. In a few lines:
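HepG2 cells transiently transfected with multiplexed cis-promoter reporter units; after 24 h compound exposure, reporter mRNA quantified by RT-PCR, FAM labelling, HpaI digestion and capillary electrophoresis. Bidirectional fit versus DMSO baseline.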

Assay [13] in a line: ATG_M_32_CIS: Attagene CIS-FACTORIAL HepG2 Assay for M32 Transcription Factor (Internal Marker) (AID 2282949).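 Also: background control marker of the multiplexed CIS panel rather than a real target.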 Particulars: HepG2 Attagene cis-factorial M32 reporter, mRNA; actives raise or lower the signal. In a few lines:
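Internal background marker read-out: RT-PCR/capillary electrophoresis fluorescence of reporter transcripts from transiently transfected HepG2 cells after 24 h chemical exposure. Activity fitted bidirectionally relative to DMSO negative control.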

Assay [14] in a line: ATG_M_06_CIS: Attagene CIS-FACTORIAL HepG2 Assay for M06 Transcription Factor (Internal Marker) (AID 2282950). Particulars: HepG2 Attagene CIS-FACTORIAL M06 internal marker reporter; actives raise or lower the signal. In a few lines:
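Measured 24 h post-dosing in transiently transfected HepG2 cells, this internal-marker endpoint reports reporter mRNA via RT-PCR with fluorescent primer extension and capillary electrophoresis. DMSO served as negative control and baseline for bidirectional fitting.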

Assay [15] has as its target Hypoxia-inducible factor 1-alpha (Homo sapiens) (UniProt Q16665). In words: ATG_HIF1a_CIS: Attagene CIS-FACTORIAL HepG2 Assay for human Hypoxia Inducible Factor 1 (HIF1A) (AID 2282951). Particulars: HepG2 Attagene cis-factorial HIF1a reporter transcription; actives raise or lower the signal. In a few lines: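 Cis-element reporter constructs were transiently transfected into HepG2 cells, which were treated for 24 h; reporter RNA was reverse-transcribed, amplified, labelled and resolved by capillary electrophoresis.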

The target of assay [16] is Hepatocyte nuclear factor 6 (Homo sapiens) (UniProt Q9UBC0). The experiment in a line: ATG_HNF6_CIS: Attagene CIS-FACTORIAL HepG2 Assay for human Hepatocyte Nuclear Factor 6 (HNF6) (AID 2282952). Particulars: HepG2 Attagene cis-factorial HNF6 reporter transcription; actives raise or lower the signal. The method, boiled down: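 Cells are HepG2 carrying transiently transfected cis-promoter reporter units. Treatment lasts 24 h, after which reporter transcripts are reverse-transcribed, amplified, FAM-labelled and sized by capillary electrophoresis. DMSO serves as baseline.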

Assay [17] in a line: ATG_MRE_CIS: Attagene CIS-FACTORIAL HepG2 Assay for human Metal Responsive Element (MRE) (AID 2282954). Particulars: HepG2 MRE cis-reporter transcription, Attagene multiplex; actives raise or lower the signal. The method, boiled down:
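After a 24 h chemical exposure, transiently transfected HepG2 cells yield RNA whose reporter sequences are amplified, FAM-labelled and sized by capillary electrophoresis. Curves are fitted bidirectionally relative to DMSO.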

Assay [18] in a line: ATG_PBREM_CIS: Attagene CIS-FACTORIAL HepG2 Assay for human Phenobarbital-responsive Enhancer Module (PBREM) (AID 2282955). The following applies: HepG2 PBREM cis-reporter, Attagene multiplexed transcription; actives raise or lower the signal. The method, boiled down: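 Multiplexed cis-reporter readout in human hepatoma HepG2 cells; PBREM-regulated transcript quantified after 24 h exposure by fluorescent RT-PCR fragment analysis. Signal changes up or down fitted relative to DMSO.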

For assay [19], the target named is Heat shock factor protein 1 (Homo sapiens) (UniProt Q00613). The experiment in a line: ATG_HSE_CIS: Attagene CIS-FACTORIAL HepG2 Assay for human Heat Shock Transcription Factor 1 (HSE) (AID 2282953). Particulars: HepG2 HSE cis-reporter, Attagene RNA transcription; actives raise or lower the signal. In a few lines:
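Reporter mRNA induction in HepG2 is measured 24 h after dosing, using transiently transfected multiplexed cis-regulated reporter units. Signal comes from capillary electrophoresis of labelled RT-PCR products, with DMSO as negative control.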

Assay [20] addresses Bile acid receptor (Homo sapiens) (UniProt Q96RI1). In words: ATG_IR1_CIS: Attagene CIS-FACTORIAL HepG2 Assay for human Nuclear Receptor Subfamily 1 Group H Member 4 (NR1H4), IR1 submotif (AID 2282946). Particulars: IR1 reporter transcription, actives raise or lower the signal. The method, boiled down: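 Cells (human HepG2) carry transiently transfected cis-promoter reporter transcription units. Compounds are incubated 24 h, total RNA is reverse-transcribed and amplified, and labelled fragments are resolved by capillary electrophoresis. Curves use DMSO as baseline.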

“And” between values parts separate entries of the source, which are not always exact repeats. Equal values may be shown once. The source holds several records for some structures; these can differ, active in one and inactive in another. The source made the active and inactive calls. The calls were made as follows: active = hit-call score of the fitted dose curve at least 0.9, where 1 is the maximum; inactive = score below 0.9.

Hepatocyte nuclear factor 6 (Homo sapiens), sequence (Q9UBC0 whole entry, looked up): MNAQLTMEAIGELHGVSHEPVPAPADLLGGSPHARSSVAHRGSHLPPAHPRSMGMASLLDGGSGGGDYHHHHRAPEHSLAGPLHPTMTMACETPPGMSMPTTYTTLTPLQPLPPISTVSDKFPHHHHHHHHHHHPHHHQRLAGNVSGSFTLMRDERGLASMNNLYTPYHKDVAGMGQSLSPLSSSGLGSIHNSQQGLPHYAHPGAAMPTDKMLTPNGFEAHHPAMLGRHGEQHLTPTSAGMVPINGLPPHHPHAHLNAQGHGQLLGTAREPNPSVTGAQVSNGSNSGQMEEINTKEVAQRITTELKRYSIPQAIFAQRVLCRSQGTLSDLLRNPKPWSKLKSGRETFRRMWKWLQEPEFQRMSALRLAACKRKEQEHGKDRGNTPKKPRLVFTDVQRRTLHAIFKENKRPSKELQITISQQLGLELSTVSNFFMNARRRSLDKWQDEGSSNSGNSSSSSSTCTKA
Bile acid receptor (Homo sapiens), sequence (Q96RI1 whole entry, looked up, the tested form may be a part): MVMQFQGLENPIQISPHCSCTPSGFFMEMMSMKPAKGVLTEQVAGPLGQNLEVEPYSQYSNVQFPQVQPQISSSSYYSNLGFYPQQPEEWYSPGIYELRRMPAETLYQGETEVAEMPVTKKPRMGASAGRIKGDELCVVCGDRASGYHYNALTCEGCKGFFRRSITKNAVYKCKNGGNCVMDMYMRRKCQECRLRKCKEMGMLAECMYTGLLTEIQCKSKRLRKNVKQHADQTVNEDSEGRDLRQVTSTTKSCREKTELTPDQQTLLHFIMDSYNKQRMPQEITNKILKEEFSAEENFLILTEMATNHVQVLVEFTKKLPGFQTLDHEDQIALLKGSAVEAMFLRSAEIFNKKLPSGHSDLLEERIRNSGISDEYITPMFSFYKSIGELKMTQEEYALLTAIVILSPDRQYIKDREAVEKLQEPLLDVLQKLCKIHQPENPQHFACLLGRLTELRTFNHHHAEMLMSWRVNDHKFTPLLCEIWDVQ
Hypoxia-inducible factor 1-alpha (Homo sapiens), sequence (Q16665 whole entry, looked up): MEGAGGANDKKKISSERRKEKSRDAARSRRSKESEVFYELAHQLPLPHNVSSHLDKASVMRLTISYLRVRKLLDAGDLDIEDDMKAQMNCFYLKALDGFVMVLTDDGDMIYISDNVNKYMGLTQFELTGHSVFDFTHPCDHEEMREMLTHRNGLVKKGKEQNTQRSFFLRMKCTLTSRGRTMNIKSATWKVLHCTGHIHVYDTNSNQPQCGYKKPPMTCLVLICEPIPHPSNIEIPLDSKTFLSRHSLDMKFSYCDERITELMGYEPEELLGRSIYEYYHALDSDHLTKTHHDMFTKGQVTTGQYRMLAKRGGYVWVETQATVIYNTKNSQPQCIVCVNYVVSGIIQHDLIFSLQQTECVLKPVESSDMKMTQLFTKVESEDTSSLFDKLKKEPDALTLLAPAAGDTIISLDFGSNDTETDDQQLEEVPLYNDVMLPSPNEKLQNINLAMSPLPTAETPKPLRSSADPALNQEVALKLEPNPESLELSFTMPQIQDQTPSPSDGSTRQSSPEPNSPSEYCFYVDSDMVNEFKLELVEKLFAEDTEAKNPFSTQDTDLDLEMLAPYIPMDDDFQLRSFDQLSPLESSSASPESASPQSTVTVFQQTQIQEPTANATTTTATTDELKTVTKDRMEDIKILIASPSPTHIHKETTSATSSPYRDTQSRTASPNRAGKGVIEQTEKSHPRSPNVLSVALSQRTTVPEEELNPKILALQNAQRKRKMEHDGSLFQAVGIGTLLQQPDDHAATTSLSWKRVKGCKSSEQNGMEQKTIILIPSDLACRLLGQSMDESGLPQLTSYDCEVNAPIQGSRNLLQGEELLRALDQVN
Heat shock factor protein 1 (Homo sapiens), sequence (Q00613 whole entry, looked up): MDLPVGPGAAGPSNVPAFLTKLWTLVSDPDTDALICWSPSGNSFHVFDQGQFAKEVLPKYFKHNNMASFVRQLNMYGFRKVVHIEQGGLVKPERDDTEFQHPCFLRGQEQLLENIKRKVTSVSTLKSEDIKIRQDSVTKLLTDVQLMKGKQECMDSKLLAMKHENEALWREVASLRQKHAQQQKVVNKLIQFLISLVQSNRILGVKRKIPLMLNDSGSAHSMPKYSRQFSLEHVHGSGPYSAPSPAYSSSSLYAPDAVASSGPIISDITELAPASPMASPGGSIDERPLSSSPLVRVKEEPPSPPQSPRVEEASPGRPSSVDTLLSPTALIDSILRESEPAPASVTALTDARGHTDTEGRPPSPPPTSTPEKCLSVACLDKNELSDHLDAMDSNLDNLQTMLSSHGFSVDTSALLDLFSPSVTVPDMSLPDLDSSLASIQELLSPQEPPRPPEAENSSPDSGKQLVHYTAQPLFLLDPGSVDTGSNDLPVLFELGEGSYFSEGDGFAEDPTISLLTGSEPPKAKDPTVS
Hepatocyte nuclear factor 3-beta (Homo sapiens), sequence (Q9Y261 whole entry, looked up): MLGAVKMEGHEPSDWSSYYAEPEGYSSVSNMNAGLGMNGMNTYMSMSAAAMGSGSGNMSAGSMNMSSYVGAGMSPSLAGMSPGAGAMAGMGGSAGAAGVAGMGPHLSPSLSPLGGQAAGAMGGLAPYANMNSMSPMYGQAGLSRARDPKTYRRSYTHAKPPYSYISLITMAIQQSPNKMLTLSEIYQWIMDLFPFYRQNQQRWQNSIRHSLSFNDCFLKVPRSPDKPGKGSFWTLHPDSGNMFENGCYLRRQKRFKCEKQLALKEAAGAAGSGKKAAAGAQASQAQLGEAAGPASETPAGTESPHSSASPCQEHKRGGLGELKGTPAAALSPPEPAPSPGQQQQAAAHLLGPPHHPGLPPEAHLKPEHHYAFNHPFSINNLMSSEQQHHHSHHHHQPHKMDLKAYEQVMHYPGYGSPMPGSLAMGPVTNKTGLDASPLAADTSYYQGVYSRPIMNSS

For the molecule `Cc1ccccc1[N+](=O)[O-]`, the outcome in [1], in assay [2], in [3], in [4], in [5] and in [6] was inactive. Besides, the result in [7], in assay [8], in assay [9], in assay [10], in assay [11] and in [12] was inactive. Moreover, the outcome in [13], in [14], in assay [15], in [16], in assay [17] and in [18] was inactive.

The AC50 is the concentration giving half of the maximal activity seen. Regarding `Sc1ccccc1`, the outcome in assay [1], in [2], in assay [3], in [4], in assay [6] and in [7] was inactive. In addition, the molecule was classed as inactive in [8], in assay [9], in assay [10], in [11], in assay [12] and in assay [13]. For the same molecule, the result in assay [14], in [15], in assay [16], in assay [19], in [17] and in assay [18] was inactive. Besides, the half-maximal activity concentration (AC50) in assay [5] was 27.1 µM (active) and 100 µM (active); in assay [19], 160 µM (active).

Regarding `CCC(C)(c1ccc(O)cc1)c1ccc(O)cc1`, the concentration at half-maximal activity (AC50) in [1] was 43.5 µM (active); in assay [3], 48.8 µM (active); in assay [5] it was 198 nM (active) [middle of 4 runs]; in [6], 53.8 µM (active); in [9] it was 44.9 µM (active); in assay [10], 60.5 µM (active). Further, the half-maximal activity concentration (AC50) was 43 µM (active) and 33.4 µM (active) and 54.5 µM (active) in assay [20]; 45.6 µM (active) and 50.3 µM (active) and 33.4 µM (active) in assay [12]; 75.9 nM (active) and 26.2 µM (active) in [15]; 51.8 µM (active) in assay [16]; 1.17 µM (active) in [18]. Besides, the result in [1], in [2], in [3], in [6], in [7] and in assay [8] was inactive. Besides, the molecule was called inactive in assay [9], in assay [10], in [20], in assay [12], in [13] and in [15]. In addition, the call in [16] and in assay [18] was inactive.

With `COS(=O)(=O)OC`, the outcome in assay [1], in assay [2], in [3], in assay [4], in assay [5] and in assay [6] was inactive. In addition, the molecule was classed as inactive in assay [7], in assay [8], in [9], in assay [10], in assay [11] and in assay [12]. The call in assay [13], in assay [16], in assay [19] and in assay [17] was inactive. Besides, in assay [15], the AC50 was 26.9 µM (active).

Regarding `CCCCCCCCCC[N+](C)(C)CCCCCCCCCC`, the AC50 is 40.8 µM (active) in assay [1]; 6.79 µM (active) in assay [3]; 100 µM (active) in assay [9]; 100 µM (active) in assay [10]; 5.11 µM (active) in [20]; 8.55 µM (active) in [11]. In addition, the AC50 is 24.9 µM (active) in assay [12] and 4.45 µM (active) in assay [17]. Besides, the outcome in assay [2], in [4], in assay [5], in assay [6], in assay [7] and in assay [8] was inactive. In addition, the molecule was classed as inactive in assay [13], in assay [14], in assay [15], in assay [16], in assay [19] and in assay [18].
